Assay outcomes from PubChem BioAssay.
CD11b adhes enh – enhancers of human CD11b/CD18 binding to fibrinogen; AID 1499; K562 CD11b/CD18 adhesion to fibrinogen, ATPlite luminescence; P05107+P11215; actives 0.07% (n = 93,000); activation, % at 10 µM;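 active = 10 µM primary screen giving 50% or more activity, confirmed by 40% or more on retest at that dose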
Target sequence (P05107 whole entry, looked up, other chains not shown): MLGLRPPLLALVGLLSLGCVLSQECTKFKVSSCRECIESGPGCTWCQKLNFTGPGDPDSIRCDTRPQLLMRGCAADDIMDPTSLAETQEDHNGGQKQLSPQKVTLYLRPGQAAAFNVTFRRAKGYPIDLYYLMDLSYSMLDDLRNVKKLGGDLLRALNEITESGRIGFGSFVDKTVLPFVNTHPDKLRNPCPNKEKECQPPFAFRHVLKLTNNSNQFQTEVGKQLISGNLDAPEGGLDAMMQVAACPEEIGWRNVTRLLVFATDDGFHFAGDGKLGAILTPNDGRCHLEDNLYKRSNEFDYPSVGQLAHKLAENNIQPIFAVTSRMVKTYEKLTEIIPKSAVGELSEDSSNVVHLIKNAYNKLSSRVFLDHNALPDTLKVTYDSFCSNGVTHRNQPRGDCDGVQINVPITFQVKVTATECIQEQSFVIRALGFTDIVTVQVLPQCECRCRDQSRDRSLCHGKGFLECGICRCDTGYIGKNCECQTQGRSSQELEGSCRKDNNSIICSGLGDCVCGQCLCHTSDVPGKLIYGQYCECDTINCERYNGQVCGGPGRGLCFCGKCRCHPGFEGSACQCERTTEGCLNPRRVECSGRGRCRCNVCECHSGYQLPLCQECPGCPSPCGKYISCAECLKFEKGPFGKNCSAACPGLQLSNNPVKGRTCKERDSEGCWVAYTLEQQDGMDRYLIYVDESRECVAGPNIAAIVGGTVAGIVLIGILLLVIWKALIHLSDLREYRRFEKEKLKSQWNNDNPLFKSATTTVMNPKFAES
S1P2 ag – S1P2 (human) receptor agonism; O95136; S1P2-expressing cell line, agonist reporter read-out; activation, % at 4.5 µM; actives 0.46% (n = 97,000); AID 729; in the data active = activation above about 16%
GALR2 ag – GALR2 (human) receptor agonism | O43603 | GALR2-expressing cells, agonist activation read-out | activation, % (test concentration not listed) | actives 0.48% (n = 140,000); in the data active = activation above about 5%, passing the limit was not always enough
Mac1 fbg inh – inhibitors of human CD11b/CD18 binding to fibrinogen; P05107+P11215; K562 CD11b/CD18 adhesion to fibrinogen, ATPlite luminescence; Mn2+ added to activate the integrin; inhibition, % at 10 µM; actives 0.54% (n = 93,000); AID 1497;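 active = primary inhibition of 50% or more at 10 µM, then 40% or more on retest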
GALR2 antag – antagonists of human galanin receptor 2 (GALR2). O43603. GALR2-expressing cells, antagonist mode. inhibition, % at 4 µM. actives 0.39% (n = 140,000). AID 828; in the data active = inhibition above about 27%;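 note: cells stimulated with galanin 1-16 at roughly its EC80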
S1P2 blocker – S1P2 (human) receptor antagonism; O95136; cell-based S1P2 antagonist assay, inhibition at 5 uM; inhibition, % at 5 µM; actives 0.21% (n = 97,000); in the data active = inhibition above about 45%;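 note: CRE beta-lactamase reporter cells expressing human S1P2 stimulated with S1P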
GALR2 ag confirm – confirmation of human galanin receptor 2 (GALR2) agonists; actives 10% (n = 460); GALR2-expressing cells, agonist activation; activation, % at 5.6 µM; shares compounds with GALR2 ag; in the data active = activation above about 8.4%
BLA activ ctr – counter-screen for GALR2 agonists: beta-lactamase reporter activators | shares compounds with GALR2 ag | CHO NFAT-bla reporter, beta-lactamase FRET activation | activation, % at 5.6 µM | actives 10% (n = 460) | AID 865;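 active = activation above the screen-wide mean activation plus 3 SD, cut at about 8% in these data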
Large screens that a line does not name were inactive (follow-up assays come after a bar, where shown). The list is not random: actives were taken first. Their share in the collection is about 1.5%.

CCN(CC(=O)Nc1ccccc1OC)C(=O)COc1ccc2ccccc2c1	none (no result: CD11b adhes enh, S1P2 ag, Mac1 fbg inh, S1P2 blocker)
O=C(CSc1nnc(-c2ccc(O)cc2)n1Cc1ccccc1)NNC(=O)c1ccc(Br)cc1	none (no result: CD11b adhes enh, S1P2 ag, Mac1 fbg inh, S1P2 blocker)
Cc1cc2nc(C3CCCN(C(=S)Nc4ccccc4C)C3)[nH]c2cc1C (stereo unspecified)	none (no result: CD11b adhes enh, Mac1 fbg inh)
CCc1ccc(NC(=O)N(Cc2cccnc2)Cc2ccco2)cc1	none
Cc1cccc(C)c1NC(=O)COc1ccc2c(C)c(Cc3ccccc3)c(=O)oc2c1	none (no result: S1P2 ag, S1P2 blocker)
CC1CCCN(c2c([N+](=O)[O-])c(=O)oc3ccccc23)C1 (stereo unspecified)	GALR2 ag 27.8 | GALR2 ag confirm inactive | BLA activ ctr inactive
N#Cc1c(N)n(CCOC(=O)c2cccc(Br)c2)c2nc3ccccc3nc12	none
COc1ccc(-n2nc(C(=O)NCc3ccco3)c3c4ccccc4n(C)c3c2=O)cc1	none (no result: CD11b adhes enh, S1P2 ag, Mac1 fbg inh, S1P2 blocker)
CCCNC(=S)N1CCC(c2nc3cc(C)c(C)cc3[nH]2)CC1	GALR2 ag 32.5 (no result: CD11b adhes enh, Mac1 fbg inh) | GALR2 ag confirm inactive | BLA activ ctr inactive
O=C(Cc1sc(-c2ccccc2Cl)nc1-c1ccccc1)Nc1ccc(F)cc1	none
Cc1occc1-c1nnc(SCC(=O)Nc2nc(-c3ccccc3)cs2)o1	GALR2 ag 18.8 | GALR2 ag confirm inactive | BLA activ ctr inactive
Cc1n[nH]c(C)c1N1C(=O)c2cccc3c(N4CCCCCC4)ccc(c23)C1=O	none
[O-][n+]1onc2c1CCc1c-2nn(-c2ccccc2Cl)[n+]1[O-]	GALR2 antag 42
COc1ccc(-c2cc(=O)c3cc(OC)ccc3[nH]2)cc1	none (no result: CD11b adhes enh, S1P2 ag, Mac1 fbg inh, S1P2 blocker)
Cc1ccc(NC(=O)C2C3CC4OC(=O)C2C4C3)cc1Cl (stereo unspecified)	GALR2 ag 38.4 | GALR2 ag confirm inactive | BLA activ ctr inactive
COC(=O)C(C(C)=O)C1=C/C(=N\S(=O)(=O)c2ccc(C)cc2)c2ccccc2C1=O (stereo unspecified)	Mac1 fbg inh 66
COc1ccc(CCC(=O)N2CCCSC2=Nc2ccc(C(C)=O)cc2)cc1	none (no result: S1P2 ag, S1P2 blocker)
Cc1ccc(C)c(OCCCCn2ccnc2)c1	none | GALR2 ag confirm inactive | BLA activ ctr inactive
CCC(C)c1ccccc1NC(=O)COC(=O)c1ccc2c(c1)S(=O)(=O)c1ccccc1C2=O (stereo unspecified)	none (no result: S1P2 ag, S1P2 blocker)
COc1cc(C2NC(=O)C(C#N)=C(S)N2c2ccc(C)cc2)ccc1OC(C)C (stereo unspecified)	GALR2 ag 90.8 | GALR2 ag confirm inactive | BLA activ ctr inactive
Cc1ccc2[nH]c3c(N4CCN(Cc5ccccc5)CC4)ncnc3c2c1	S1P2 blocker 59
COc1ccc(CNC(=O)CSc2nc(-c3ccccc3)cc(-c3cccs3)c2C#N)cc1	none
CCc1ccc(-c2cc(C(F)(F)F)n3nc(C(=O)Nc4c(C)nn(Cc5ccc(F)cc5)c4C)cc3n2)s1	GALR2 ag 13 | GALR2 ag confirm inactive | BLA activ ctr inactive
Cc1ccc(C(=O)NCCn2c(N)c(C#N)c3nc4ccccc4nc32)cc1	none (no result: CD11b adhes enh, S1P2 ag, Mac1 fbg inh, S1P2 blocker)
CC(=O)c1ccc2c3c(cccc13)C(=O)N(c1c(C)nn(C)c1C)C2=O	GALR2 ag 20 | GALR2 ag confirm inactive | BLA activ ctr inactive
COc1ccc(N2CCn3c2nc2c3c(=O)n(CCCc3ccccc3)c(=O)n2C)c(OC)c1	S1P2 blocker 58
CCCCn1c(NC(=O)c2ccccc2)c(C#N)c2nc3ccccc3nc21	GALR2 ag 16, Mac1 fbg inh 99 | GALR2 ag confirm inactive | BLA activ ctr 14
CCOC(=O)/C(=N\Nc1ccc(Cl)cc1)c1csc(Nc2ccccc2)n1	none
CCOC(=O)/C(=N/Nc1ccccc1)c1csc(Nc2ccccc2)n1	GALR2 ag 56 | GALR2 ag confirm inactive | BLA activ ctr inactive
COc1ccc(C(c2c[nH]c3ccccc23)c2c[nH]c3ccccc23)cc1O	S1P2 ag 89
CC(=O)Nc1c(S(=O)(=O)c2ccccc2)c2nc3ccccc3nc2n1Cc1ccccc1	none (no result: CD11b adhes enh, Mac1 fbg inh) | GALR2 ag confirm inactive | BLA activ ctr inactive
CCNC(=O)NC(=O)C(C)Sc1nc2ccccc2n1CC(C)C (stereo unspecified)	none
O=C(O)c1ccccc1C(=O)Nc1ccc(S(=O)(=O)NC2CCCCC2)cc1	GALR2 ag 14 (no result: CD11b adhes enh, S1P2 ag, Mac1 fbg inh, S1P2 blocker) | GALR2 ag confirm inactive | BLA activ ctr inactive
Cc1c(Cc2ccccc2)sc(NC(=O)/C=C/c2cccc3ccccc23)c1C(N)=O	none (no result: S1P2 ag, S1P2 blocker)
CCOC(=O)c1[nH]c(C)c(C(=O)Nc2ccc(C)c(F)c2)c1C	GALR2 ag 44 (no result: S1P2 ag, S1P2 blocker) | GALR2 ag confirm inactive | BLA activ ctr inactive
CCOC(=O)c1cc2c(=O)n3ccccc3nc2n(CC(C)C)c1=NC(=O)c1ccco1	none
CC(C)c1ccc(C(=O)NN2C(=O)C3CCCCC3C2=O)cc1 (stereo unspecified)	none (no result: CD11b adhes enh, S1P2 ag, Mac1 fbg inh, S1P2 blocker)
CCOCCCn1c(=NC(C)=O)c(C(=O)OCC)cc2c(=O)n3ccccc3nc21	S1P2 ag 19, GALR2 ag 7.8
Cc1cccc(NC(=O)Nc2cccc(C#N)c2)n1	none (no result: S1P2 ag, S1P2 blocker)
O=C(Nc1nnc(-c2ccccc2Cl)o1)c1nc2ccccc2s1	none
Cc1ccc(C(OCCN(C)C)c2cccc(C(F)(F)F)c2)cc1 (stereo unspecified)	none (no result: CD11b adhes enh, S1P2 ag, Mac1 fbg inh, S1P2 blocker)
CN(C)S(=O)(=O)c1cccc(NC(=S)NN=C(Cc2ccccc2)Cc2ccccc2)c1	none (no result: CD11b adhes enh, S1P2 ag, Mac1 fbg inh, S1P2 blocker)
Cc1ccc(-n2nc(C(=O)NCc3ccc(C)o3)c3c4ccccc4n(C)c3c2=O)cc1	GALR2 ag 14 | GALR2 ag confirm inactive | BLA activ ctr inactive
Cc1sc2ncnc(N3CCN(CCOc4ccc(Cl)cc4)CC3)c2c1C	Mac1 fbg inh 99
CCOC(=O)c1ccc(NC(=S)N2CCSC2c2ccc(Cl)cc2)cc1 (stereo unspecified)	GALR2 ag 8.8 (no result: CD11b adhes enh, S1P2 ag, Mac1 fbg inh, S1P2 blocker) | GALR2 ag confirm 9.4 | BLA activ ctr 18
O=c1oc2c(CN3CCOCC3)c(O)ccc2c2ccccc12	none (no result: CD11b adhes enh, Mac1 fbg inh)
COc1ccc(OC)c2sc(NC(=O)c3ccc(Br)s3)nc12	GALR2 ag 13.4 (no result: S1P2 ag, S1P2 blocker) | GALR2 ag confirm inactive | BLA activ ctr inactive
C/C(=N\NC(=O)CCCOc1ccc(Cl)cc1C)c1ccc(C)o1	none (no result: CD11b adhes enh, S1P2 ag, Mac1 fbg inh, S1P2 blocker)
CCOc1ccc(-c2nnc(NC3=NCCCCC3)o2)cc1	GALR2 ag 17 | GALR2 ag confirm inactive | BLA activ ctr inactive
CCC(Oc1ccccc1)C(=O)Nc1nnc(C)s1 (stereo unspecified)	none
COc1cccc(/C=N/NC(=O)CCc2c(C)n[nH]c2C)c1	GALR2 ag 14.1 | GALR2 ag confirm inactive | BLA activ ctr inactive
CCCn1c(C)nc2c(c1=O)c1nc3ccccc3nc1n2CCC1=CCCCC1	CD11b adhes enh 62
CCN(CC)c1ccc2c(C)c(CN3CCOCC3)c(=O)oc2c1	S1P2 ag 26, GALR2 ag 6.2
CCCCN(CC)C(=O)Cn1cnc2ccc(S(=O)(=O)N3CCC(C)CC3)cc2c1=O	none (no result: CD11b adhes enh, S1P2 ag, Mac1 fbg inh, S1P2 blocker)
CC(C)n1c(-c2ccc(N(C)C)cc2)nc2ccccc21	none
Cc1cc2c(c(=O)n1Cc1ccc3c(c1)OCO3)C(c1cccnc1)C(C#N)=C(N)O2 (stereo unspecified)	GALR2 ag 23.3 | GALR2 ag confirm inactive | BLA activ ctr inactive
COc1ccc(OCC(O)Cn2c(=N)n(Cc3ccccc3)c3ccccc32)cc1 (stereo unspecified)	GALR2 antag 29
CCn1c(-c2ccc(N(C)C)cc2)nc2ccccc21	Mac1 fbg inh 59
O=C(/C=C/c1cccc([N+](=O)[O-])c1)N1CCN(Cc2ccc3c(c2)OCO3)CC1	none (no result: CD11b adhes enh, S1P2 ag, Mac1 fbg inh, S1P2 blocker)
COC(=O)c1ccc(NC(c2ccc(Cl)cc2)P(=O)(OC)OC)cc1 (stereo unspecified)	none (no result: S1P2 ag, S1P2 blocker)
